From PubChem
This is a sample that favours compounds with a hit; in the whole collection about 1.1% have one here.
MazEF act: activators of E. coli MazEF toxin-antitoxin RNase, primary screen, biochemical, fluorescence, uHTS. AID 504720, 2011. FAM/BHQ RNA-DNA oligo cleavage fluorescence, 5 h. hit rate 0.32% among 350,000. Endoribonuclease toxin MazF (Escherichia coli (strain K12)), P0AE70. activation, % at 20 µM; in the data active = activation above about 50%
Target sequence (P0AE70 whole entry, looked up): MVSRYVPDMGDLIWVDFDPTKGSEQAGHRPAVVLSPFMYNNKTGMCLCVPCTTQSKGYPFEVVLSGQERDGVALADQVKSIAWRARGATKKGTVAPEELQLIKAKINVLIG
PrP UTR inh: inhibition of PrP 5' UTR reporter expression; AID 488862, 2010; hit rate 0.35% among 340,000; inhibition, % (test concentration not listed); cell-based PrP 5' UTR mRNA reporter, plate reader; in the data active = inhibition above about 52%; also: 0 = median of the neutral control wells
BJeLR viability: MLPCN primary cell-based screen for lethality selective to Ras in HRASV12 cells; BJeLR (HRASV12) viability, CellTiter-Glo ATP luminescence, 48 h; inhibition, % (no concentration beside the values); hit rate 0.17% among 300,000; in the data active = inhibition above about 50%
PrPC TRFRET: inhibitors of human cell surface prion protein PrPC, primary screen, cell-based, TR-FRET. TR-FRET read-out. inhibition, % at 13.8 µM. Major prion protein (Homo sapiens), P04156. hit rate 0.43% among 370,000; in the data active = inhibition above about 24%; also: 0% = median of the test wells and 100% = reference compound wells
PrP UTR cherry: prion 5' UTR mRNA inhibition, cherry-pick retest | shares compounds with PrP UTR inh | cell-based prion protein 5' UTR reporter, plate reader | inhibition, % at 2.5 µM | hit rate 48% among 1,100; in the data active = inhibition above about 54%
Active calls of the source: *; i = inactive; ? = inconclusive; · = not tested or not shown; ! = not active in a repeat.

SMILES	MazEF act	PrP UTR inh	BJeLR viability	PrPC TRFRET	PrP UTR cherry
CCOc1ccc(Nc2nc(N)c3ccccc3n2)cc1	2.1	56.1*	37.6	5.0	41.2
COC(=O)c1ccccc1NC(=O)C(C)c1ccc([N+](=O)[O-])cc1 (stereo not drawn)	-8.6	63.6*	-0.7	-6.8	2.0
CC(=O)Nc1cc(C)ns1	-21.5	68.8*	·	0.3	?
O=c1cc(CO)oc(C(Nc2ccccn2)c2ccc(F)cc2)c1O (stereo not drawn)	-5.5	-17.5	4.6	-1.9	·
COC(=O)[C@]12C[C@H](CC(=O)N3CCSCC3)C(=O)N(CCc3ccc(OC)c(OC)c3)C1=C[C@H](C(C)C)O[C@@H]2C1CC1	·	·	·	-5.5	·
Nc1nc(N)c2cc(S(=O)(=O)c3cccc(C(F)(F)F)c3)ccc2n1	29.1	·	·	5.3	·
CC(=O)c1ccc(S(=O)(=O)NCC2CCN(C(=O)C(=O)c3cc4ccccc4o3)CC2)cc1	·	·	·	-24.6	·
CN(C)C=Nc1nc2ccccc2nc1N1CCCC1	-7.5	54.2*	8.3	-9.4	-3.1
C=CCN=C1NC(c2cccc(Cl)c2)C(C(=O)OC)=C(C)N1C (stereo not drawn)	·	·	·	-10.3	·
COc1ccc2nc(-c3ccc(CN4CCC(c5nc6ccccc6[nH]5)CC4)cc3)c(-c3ccccc3)nc2c1	·	·	·	-18.9	·
O=C(COc1ccc(Cl)cc1)NCC(=O)N/N=C/c1cccs1	-1.4	63.1*	6.0	-3.8	-6.2
Cc1cc(C(=O)COC(=O)c2ccccc2O)c(C)n1Cc1cccs1	-13.9	90.9*	7.6	1.5	80.0*
O=C(O)c1nn(-c2ccccc2C(F)(F)F)cc1O	12.7	-26.6	-11.7	9.2	·
Cc1cc(C(=O)COC(=O)c2ccccc2Br)c(C)n1CC1CCCO1 (stereo not drawn)	-3.4	77.4*	2.2	0.1	70.9*
Nc1ncnc2c(C3OC(CO)C(O)C3O)scc12 (stereo not drawn)	12.4	57.6*	·	54.9*	81.6*
C[C@@H]1CN([C@@H](C)CO)C(=O)CCCn2cc(nn2)CO[C@H]1CN(C)C(=O)Nc1ccc2c(c1)OCCO2	·	·	·	5.8	·
CCC(=O)NC(c1ccc(OC)cc1)c1cc(Cl)c2cccnc2c1O (stereo not drawn)	-0.6	35.4	8.3	-4.4	·
O=C(NC(=S)N1CCN(CCO)CC1)C12CC3CC(CC(C3)C1)C2	6.3	79.7*	-12.4	-2.1	1.1
CC1CCC/C(=N\NS(=O)(=O)c2ccccc2)C1 (stereo not drawn)	28.1	-22.6	-5.1	-2.3	·
CCCCn1c(-c2ccccc2)nc2c(=O)n(C)c(=O)[nH]c21	4.2	77.8*	7.8	0.2	5.3
CN1CCc2c(c3ccccc3n2Cc2ccccc2)C1	-1.5	58.3*!	3.3	-5.0	-5.8
O=C1CC(SC(=NCc2ccc3c(c2)OCO3)Nc2ccccc2)C(=O)N1 (stereo not drawn)	-0.4	73.4*	-2.5	-3.7	-15.2
CN(C)c1cccc(C(=O)OCC(=O)N(Cc2ccccc2)C2CCS(=O)(=O)C2)c1 (stereo not drawn)	1.4	59.5*	·	3.0	-5.3
Cc1nc2ncccn2c1-c1csc(Nc2ccc(S(N)(=O)=O)cc2)n1	3.5	-15.1	-6.1	-11.7	·
CCOC(=O)c1cccc(NC(=O)/C=C/c2ccc3c(c2)OCO3)c1	1.7	60.4*	6.9	17.7	22.3
SMILES	MazEF act	PrP UTR inh	BJeLR viability	PrPC TRFRET	PrP UTR cherry
CCOC(=O)N1CCN(c2cc(=O)n(-c3ccc(OC)cc3)c(=O)[nH]2)CC1	8.4	-17.0	·	-3.1	·
Cc1ccc(S(=O)(=O)NCCC(C)C)cc1[N+](=O)[O-]	8.9	-7.6	-2.9	-8.0	·
COc1cccc(NC(=O)Nc2cccc(C(=O)O)c2)c1	5.6	62.0*	-2.2	3.7	62.9*
Cc1cc(C(=O)COC(=O)c2cc(O)c3ccccc3c2O)c(C)n1CC1CCCO1 (stereo not drawn)	-25.8	-18.1	·	·	·
CS(=O)(=O)c1ccc(S(=O)(=O)NCC2CCN(C(=O)C(=O)c3cc4ccccc4o3)CC2)cc1	·	·	·	-11.2	·
Cc1ccc(S(=O)(=O)CC(=O)Nc2ccccn2)cc1	5.1	-8.9	-7.5	3.2	·
COc1ccccc1NS(=O)(=O)c1ccc(-c2cnc(C3CC3)o2)cc1	-0.2	13.9	-3.3	13.6	·
O=C1C=C(Nc2cccc3cccnc23)c2ccccc2C1=O	-4.8	64.2*	45.1	-17.7	-36.4
COC1C=CC=C(C)C(=O)NC2=CC(=O)C(N)=C(CC(C)CC(OC)C(O)C(C)C=C(C)C1OC(N)=O)C2=O (stereo not drawn)	1.6	76.4*	·	-32.6	82.2*
O=C(O)c1ccc(N/N=C/c2ccc3c(c2)OCO3)cc1	3.7	77.2*	42.1	4.2	64.8*
CC(C)[C@H](NC(=O)[C@@H](N)Cc1ccccc1)C(=O)N1CCC2CCN(Cc3ccccc3)CC21 (stereo partly drawn)	·	·	·	-7.0	·
Cc1ccc(NC(=O)c2cc3ccccc3oc2=N)cc1	-6.3	67.5*	-1.4	3.8	38.6
Cc1nc2ncccn2c1-c1csc(Nc2ccccc2)n1	1.2	0.7	11.5	-6.9	·
CC1CCCCN1CCCNC(=O)c1cc(Br)c(Br)[nH]1 (stereo not drawn)	3.0	81.6*	1.4	-10.0	6.1
Cc1cc(C(=O)COC(=O)c2ccccc2O)c(C)n1CC1CCCO1 (stereo not drawn)	8.3	88.9*	·	7.5	90.0*
CCOc1ccc(-n2nc3c(=O)[nH]nc(C)c3c2C)cc1	5.5	-34.7	-1.6	2.2	·
CCCCCC(=O)NC1CCCCN(Cc2ccccc2C)C1=O (stereo not drawn)	·	·	·	8.8	·
Cc1cccc(/C=C2\CCC(=C3SCCCS3)C2=O)c1	-0.7	54.8*	4.5	-2.7	?
Fc1ccc(-n2nnc(-c3cnc4ccccc4c3)n2)cc1	4.2	71.5*	8.1	-4.0	53.6*
CC1=CN2C(=N)/C(=C/c3ccco3)C(=O)N=C2S1	-13.1	-172.2	1.8	-6.3	·
COc1cccc(/C=N/Nc2ccc([N+](=O)[O-])cn2)c1O	5.9	58.1*	34.5	-4.0	47.8
O=C(NC(=S)N1CCOCC1)C12CC3CCC(CC(C3)C1)C2	0.9	-23.6	3.2	10.2	·
NC(Cc1ccc(O)cc1)c1cn([C@@H](CCC(=O)O)C(=O)N2CCNCC2)nn1 (stereo partly drawn)	-1.0	64.0*	-2.5	1.2	-1.8
Cc1cc(=O)oc2cc(OCc3c(F)cccc3Cl)ccc12	·	·	·	4.4	·
CN(Cc1ccccc1)C(=O)COC(=O)c1cncc(Br)c1	9.4	71.5*	·	-2.2	-13.8
CCOC(=O)C1=C(C(=O)OCC)C2N(Cc3ccc(C(F)(F)F)cc3)c3ccccc3[C@@]23C[C@@H](C(=O)OC)N(S(=O)(=O)c2ccccc2C)C3=N1 (stereo partly drawn)	·	·	·	8.3	·
CCN(CC)S(=O)(=O)c1ccc(C(=O)NCCc2ccccn2)cc1	2.7	78.3*	-13.4	6.3	-13.9
C#CCN1CC(N(C)CCO)CS1(=O)=O (stereo not drawn)	·	·	·	-1.4	·
COc1ccc(C(=O)Nc2ccc3ncccc3c2)cc1	1.3	-19.4	-0.2	7.1	·
Nc1[nH]c(C(=O)c2ccccc2)c(-c2cccnc2)c1C(=O)c1ccccc1	·	·	·	10.6	·
